# Laboratory results published in article PMC11006913.
# Changes are numbered by the printed parent chain.
# Assays:
# Test in all cases: PBM; 200 nM protein, PBS
# Conditions in all cases: dsDNA, one strand shown
# HESX1 [1] = target: HESX1 (Homo sapiens, UniProt Q9UBX0 95-180, R165K)
# HESX1 [2] = target: HESX1 (Homo sapiens, UniProt Q9UBX0 95-180)
# HESX1 [3] = target: HESX1 (Homo sapiens, UniProt Q9UBX0 95-180, P111T)
# HOXB4 [4] = target: HOXB4 (Homo sapiens, UniProt P17483 148-234)
# HOXB9 = HOXB9 (Homo sapiens, UniProt P17482 171-250, T197M)
# Chain of HOXB9 (P17482 171-250 T197M): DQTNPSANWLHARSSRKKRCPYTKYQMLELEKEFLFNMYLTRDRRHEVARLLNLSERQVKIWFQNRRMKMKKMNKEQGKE
# HOXB4 [5] = target: HOXB4 (Homo sapiens, UniProt P17483 148-234, V174I)
# Chain of HOXB4 (Homo sapiens, UniProt P17483 148-234, V174I) (P17483 148-234 V174I): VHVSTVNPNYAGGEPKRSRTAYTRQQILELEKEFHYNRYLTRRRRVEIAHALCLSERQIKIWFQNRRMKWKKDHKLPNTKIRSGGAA
# HOXA4 [6] = target: HOXA4 (Homo sapiens, UniProt Q00056 201-287, W262R)
# Chain of HOXA4 (Homo sapiens, UniProt Q00056 201-287, W262R) (Q00056 201-287 W262R): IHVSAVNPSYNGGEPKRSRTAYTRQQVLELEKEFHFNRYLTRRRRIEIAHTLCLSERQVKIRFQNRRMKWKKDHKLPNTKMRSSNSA
# HOXA2 [7] = target: HOXA2 (Homo sapiens, UniProt O43364 129-215, R185T)
# Chain of HOXA2 (Homo sapiens, UniProt O43364 129-215, R185T) (O43364 129-215 R185T): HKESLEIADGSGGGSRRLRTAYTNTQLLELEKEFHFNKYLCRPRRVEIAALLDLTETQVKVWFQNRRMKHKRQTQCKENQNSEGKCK
# HOXA4 [8] = target: HOXA4 (Homo sapiens, UniProt Q00056 201-287, R217L)
# Chain of HOXA4 (Homo sapiens, UniProt Q00056 201-287, R217L) (Q00056 201-287 R217L): as the sequence (Q00056 201-287 W262R) above, with R17L, R62W counted along it
# HOXA2 [9] = target: HOXA2 (Homo sapiens, UniProt O43364 129-215, R185K)
# Chain of HOXA2 (Homo sapiens, UniProt O43364 129-215, R185K) (O43364 129-215 R185K): as the sequence (O43364 129-215 R185T) above, with T57K counted along it
# HOXA4 [10] = target: HOXA4 (Homo sapiens, UniProt Q00056 201-287)
# Chain of HOXA4 (Homo sapiens, UniProt Q00056 201-287) (Q00056 201-287): as the sequence (Q00056 201-287 W262R) above, with R62W counted along it
# VAX1 [11] = target: VAX1 (Homo sapiens, UniProt Q5SQQ9 86-172)
# Chain of VAX1 (Homo sapiens, UniProt Q5SQQ9 86-172) (Q5SQQ9 86-172): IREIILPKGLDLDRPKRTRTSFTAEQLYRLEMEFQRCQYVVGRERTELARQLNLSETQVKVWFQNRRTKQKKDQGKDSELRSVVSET
# VAX1 [12] = target: VAX1 (Homo sapiens, UniProt Q5SQQ9 86-172, T142I)
# Chain of VAX1 (Homo sapiens, UniProt Q5SQQ9 86-172, T142I) (Q5SQQ9 86-172 T142I): as the sequence (Q5SQQ9 86-172) above, with T57I counted along it
# HOXA2 [13] = target: HOXA2 (Homo sapiens, UniProt O43364 129-215, Y150S)
# Chain of HOXA2 (Homo sapiens, UniProt O43364 129-215, Y150S) (O43364 129-215 Y150S): as the sequence (O43364 129-215 R185T) above, with Y22S, T57R counted along it
# HOXA4 [14] = target: HOXA4 (Homo sapiens, UniProt Q00056 201-287, W262F)
# Chain of HOXA4 (Homo sapiens, UniProt Q00056 201-287, W262F) (Q00056 201-287 W262F): as the sequence (Q00056 201-287 W262R) above, with R62F counted along it
# HOXA2 [15] = target: HOXA2 (Homo sapiens, UniProt O43364 129-215)
# Chain of HOXA2 (Homo sapiens, UniProt O43364 129-215) (O43364 129-215): as the sequence (O43364 129-215 R185T) above, with T57R counted along it
# VAX1 [16] = target: VAX1 (Homo sapiens, UniProt Q5SQQ9 86-172, K157R)
# Chain of VAX1 (Homo sapiens, UniProt Q5SQQ9 86-172, K157R) (Q5SQQ9 86-172 K157R): as the sequence (Q5SQQ9 86-172) above, with K72R counted along it
# VENTX [17] = target: T1, VENTX (Homo sapiens, UniProt O95231 78-163, R121Q)
# T1 sequence: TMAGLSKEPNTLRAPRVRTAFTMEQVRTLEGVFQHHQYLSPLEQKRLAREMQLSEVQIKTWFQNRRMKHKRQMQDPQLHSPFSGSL
# VENTX [18] = target: T2, VENTX (Homo sapiens, UniProt O95231 78-163)
# T2 sequence: T1 sequence with Q44R
# VENTX [19] = target: T3, VENTX (Homo sapiens, UniProt O95231 78-163, Y115F)
# T3 sequence: T1 sequence with Y38F, Q44R
# Chain of HESX1 (Homo sapiens, UniProt Q9UBX0 95-180, P111T) (Q9UBX0 95-180 P111T): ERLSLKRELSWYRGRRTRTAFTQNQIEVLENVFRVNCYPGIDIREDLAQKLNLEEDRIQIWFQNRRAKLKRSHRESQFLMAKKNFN
# Chain of HESX1 (Homo sapiens, UniProt Q9UBX0 95-180) (Q9UBX0 95-180): as the sequence (Q9UBX0 95-180 P111T) above, with T17P counted along it
# Chain of HESX1 (Homo sapiens, UniProt Q9UBX0 95-180, R165K) (Q9UBX0 95-180 R165K): as the sequence (Q9UBX0 95-180 P111T) above, with T17P, R71K counted along it
# Chain of HOXB4 (Homo sapiens, UniProt P17483 148-234) (P17483 148-234): as the sequence (P17483 148-234 V174I) above, with I27V counted along it
sequence,measurement,setting,value
AAGTTCCC,binding signal,HESX1 [1],"6.43 upbm affinity estimate (log intensity, higher = more binding, comparable within an allelic series)"
same,binding signal,HESX1 [2],"6.39 upbm affinity estimate (log intensity, higher = more binding, comparable within an allelic series)"
same,binding signal,HESX1 [3],"6.49 upbm affinity estimate (log intensity, higher = more binding, comparable within an allelic series)"
CGGGAGAG,binding signal,HOXB4 [4],"7.57 upbm affinity estimate (log intensity, higher = more binding, comparable within an allelic series)"
same,binding signal,HOXB9,"8.56 upbm affinity estimate (log intensity, higher = more binding, comparable within an allelic series)"
same,binding signal,HOXB4 [5],"7.66 upbm affinity estimate (log intensity, higher = more binding, comparable within an allelic series)"
AATCATTA,binding signal,HOXB4 [4],"13.2 upbm affinity estimate (log intensity, higher = more binding, comparable within an allelic series)"
same,binding signal,HOXA4 [6],"10.7 upbm affinity estimate (log intensity, higher = more binding, comparable within an allelic series)"
same,binding signal,HOXA2 [7],"12.4 upbm affinity estimate (log intensity, higher = more binding, comparable within an allelic series)"
same,binding signal,HOXA4 [8],"12.3 upbm affinity estimate (log intensity, higher = more binding, comparable within an allelic series)"
same,binding signal,HOXB4 [5],"13.8 upbm affinity estimate (log intensity, higher = more binding, comparable within an allelic series)"
same,binding signal,HOXA2 [9],"13.2 upbm affinity estimate (log intensity, higher = more binding, comparable within an allelic series)"
same,binding signal,HOXA4 [10],"13.9 upbm affinity estimate (log intensity, higher = more binding, comparable within an allelic series)"
same,binding signal,VAX1 [11],"12.7 upbm affinity estimate (log intensity, higher = more binding, comparable within an allelic series)"
same,binding signal,VAX1 [12],"12.6 upbm affinity estimate (log intensity, higher = more binding, comparable within an allelic series)"
same,binding signal,HOXA2 [13],"10.8 upbm affinity estimate (log intensity, higher = more binding, comparable within an allelic series)"
same,binding signal,HOXA4 [14],"11.6 upbm affinity estimate (log intensity, higher = more binding, comparable within an allelic series)"
same,binding signal,HOXA2 [15],"12.1 upbm affinity estimate (log intensity, higher = more binding, comparable within an allelic series)"
same,binding signal,VAX1 [16],"12.4 upbm affinity estimate (log intensity, higher = more binding, comparable within an allelic series)"
CAAATGGG,binding signal,HESX1 [1],"7.28 upbm affinity estimate (log intensity, higher = more binding, comparable within an allelic series)"
same,binding signal,HESX1 [2],"7.38 upbm affinity estimate (log intensity, higher = more binding, comparable within an allelic series)"
CGATATTA,binding signal,HESX1 [1],"8.16 upbm affinity estimate (log intensity, higher = more binding, comparable within an allelic series)"
same,binding signal,HESX1 [2],"8.27 upbm affinity estimate (log intensity, higher = more binding, comparable within an allelic series)"
same,binding signal,HESX1 [3],"7.74 upbm affinity estimate (log intensity, higher = more binding, comparable within an allelic series)"
CGAGGGTC,binding signal,HOXB4 [4],"7.67 upbm affinity estimate (log intensity, higher = more binding, comparable within an allelic series)"
same,binding signal,HOXB4 [5],"7.5 upbm affinity estimate (log intensity, higher = more binding, comparable within an allelic series)"
same,binding signal,VAX1 [11],"6.87 upbm affinity estimate (log intensity, higher = more binding, comparable within an allelic series)"
same,binding signal,VAX1 [12],"7 upbm affinity estimate (log intensity, higher = more binding, comparable within an allelic series)"
same,binding signal,VAX1 [16],"7.08 upbm affinity estimate (log intensity, higher = more binding, comparable within an allelic series)"
GCCCAGAC,binding signal,HOXB4 [4],"7.49 upbm affinity estimate (log intensity, higher = more binding, comparable within an allelic series)"
same,binding signal,HOXB4 [5],"7.68 upbm affinity estimate (log intensity, higher = more binding, comparable within an allelic series)"
AACAATAC,binding signal,HESX1 [1],"7.27 upbm affinity estimate (log intensity, higher = more binding, comparable within an allelic series)"
same,binding signal,HESX1 [2],"7.3 upbm affinity estimate (log intensity, higher = more binding, comparable within an allelic series)"
same,binding signal,HESX1 [3],"7.19 upbm affinity estimate (log intensity, higher = more binding, comparable within an allelic series)"
CATTAGAG,binding signal,HESX1 [1],"8.32 upbm affinity estimate (log intensity, higher = more binding, comparable within an allelic series)"
same,binding signal,HESX1 [2],"8.46 upbm affinity estimate (log intensity, higher = more binding, comparable within an allelic series)"
CATTAATG,binding signal,HOXB4 [4],"13.4 upbm affinity estimate (log intensity, higher = more binding, comparable within an allelic series)"
same,binding signal,VENTX [17],"11.8 upbm affinity estimate (log intensity, higher = more binding, comparable within an allelic series)"
same,binding signal,HOXB9,"10.3 upbm affinity estimate (log intensity, higher = more binding, comparable within an allelic series)"
same,binding signal,HOXA4 [6],"10.7 upbm affinity estimate (log intensity, higher = more binding, comparable within an allelic series)"
same,binding signal,VENTX [18],"12.5 upbm affinity estimate (log intensity, higher = more binding, comparable within an allelic series)"
same,binding signal,VENTX [19],"11.8 upbm affinity estimate (log intensity, higher = more binding, comparable within an allelic series)"
same,binding signal,HOXA2 [7],"12.6 upbm affinity estimate (log intensity, higher = more binding, comparable within an allelic series)"
same,binding signal,HOXA4 [8],"12.3 upbm affinity estimate (log intensity, higher = more binding, comparable within an allelic series)"
same,binding signal,HOXB4 [5],"14 upbm affinity estimate (log intensity, higher = more binding, comparable within an allelic series)"
same,binding signal,HOXA2 [9],"13.4 upbm affinity estimate (log intensity, higher = more binding, comparable within an allelic series)"
same,binding signal,HOXA4 [10],"14.2 upbm affinity estimate (log intensity, higher = more binding, comparable within an allelic series)"
same,binding signal,VAX1 [11],"12.7 upbm affinity estimate (log intensity, higher = more binding, comparable within an allelic series)"
same,binding signal,VAX1 [12],"12.5 upbm affinity estimate (log intensity, higher = more binding, comparable within an allelic series)"
same,binding signal,HOXA2 [13],"11.1 upbm affinity estimate (log intensity, higher = more binding, comparable within an allelic series)"
same,binding signal,HOXA4 [14],"11.7 upbm affinity estimate (log intensity, higher = more binding, comparable within an allelic series)"
same,binding signal,HOXA2 [15],"12.3 upbm affinity estimate (log intensity, higher = more binding, comparable within an allelic series)"
same,binding signal,VAX1 [16],"12.8 upbm affinity estimate (log intensity, higher = more binding, comparable within an allelic series)"
